# Compound activity deposited in PubChem BioAssay by National Center for Advancing Translational Sciences (NCATS).
# Sampled rows, rich in hits. Any-hit rate of the full collection: about 19%.
# uPA generation: cell surface uPA generation inhibition; cell surface uPA generation assay, qHTS; Potency, µM (highest dose often 38.3 µM), for the others: at the top dose activity change, negative = inhibition, most hits filed as inhibitors; 330,000 tested, 0.31% active; AID 540303; active = well fitted inhibition curve with a large enough effect; inconclusive = small, poorly fitted or top-dose-only effect; inactive = no such curve, though single readings can be large or run the other way; tested in mouse RAW 264.7 cells; note: potency is the fitted concentration of half-maximal effect; nearly all actives have a fitted effect of over 55% in size
# HT1080-NT tox: kills 2HG-producing HT-1080-NT fibrosarcoma cells | HT-1080-NT fibrosarcoma viability, CellTiter-Glo ATP luminescence, 48 h | Potency, µM (doses to about 46.1 µM), for inactives: at the top dose activity, negative = less viability, hits mostly cytotoxic | 360,000 tested, 1.6% active | AID 686970;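 note: NT is the 2HG producing partner of a matched IDH1 knockdown line; potency is the fitted concentration of half-maximal effect; 0% = DMSO-treated cells and -100% = media-only wells without cells; nearly all actives have a fitted effect of over 55% in size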
#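 HT-1080-NT; 750 cells/well; 5% FBS RPMI; 48 h compound, 37 degrees C; CellTiter-Glo luminescence; curve fitting and curve-class assignment.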
# TDP1 cell CPT: DT40-hTDP1 cell growth loss with CPT; chicken DT40 Tdp1-/-;hTDP1 cells + 20 nM CPT, ATP luminescence, 48 h; Potency, µM (titrated, usually from 46.2 µM), for inactives: top-dose activity change, negative = growth inhibition, hits mostly inhibitors; 420,000 tested, 12% active; AID 686979; note: potency is the fitted concentration of half-maximal effect; nearly all actives have a fitted effect of over 55% in size
#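 Chicken DT40 Tdp1-/- cells stably complemented with human TDP1 were seeded at 400 cells/well in medium containing 20 nM camptothecin, exposed to pin-transferred compounds, and grown at 37 °C for at least 48 hr. Viability was read as ATP luminescence.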
# IL1B secr inh: inhibitors of inflammasome signaling (IL-1 beta secretion). THP-1 LPS/ATP IL-1B secretion, AlphaLISA, 16 h; stronger effect = lower value. 360,000 tested, 4.7% active. activity change, % at 57.5 µM; in the data active = activity change below about -50%; inconclusive = mostly about -30% to -49%
#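 THP-1 cells pretreated 1 hr with compounds (up to 57.5 uM final), then stimulated with LPS (250 ng/mL final) plus ATP (1.25 mM final); secreted IL-1B measured by AlphaLISA after 16 hr, decreased signal indicating inhibition.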
# DT40 TDP1 no CPT: qHTS for Inhibitors of human tyrosyl-DNA phosphodiesterase 1 (TDP1): qHTS in cells in absence of CPT. DT40 Tdp1-/- hTDP1 cells, no CPT, ATP luminescence, 48 h. Potency, µM (doses to about 46.2 µM), without a hit: at the highest dose activity change, negative = growth inhibition, hits mostly inhibitors. 420,000 tested, 15% active. AID 686978, 2013; note: potency is the fitted concentration of half-maximal effect; nearly all actives have a fitted effect of over 55% in size
#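 Luminescent ATP content (CellTiter-Glo) served as the growth readout. Knockout chicken DT40 cells expressing human TDP1 were exposed to compounds without camptothecin for a minimum 48 hr at 37 °C.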
# HT1080 IDH1KD tx: toxicity to HT-1080 IDH1 knockdown cells (counter line); HT-1080 IDH1 knockdown viability, ATP luminescence, 48 h; Potency, µM (titrated, usually from 46.1 µM), for the others: at the top dose activity, negative = toxicity, actives largely listed as cytotoxic; 360,000 tested, 2% active;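 note: potency is the fitted concentration of half-maximal effect; 0% = DMSO wells and -100% = cell-free medium wells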
#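 Luminescent ATP read-out (CellTiter-Glo, 10 min at room temperature) after 48 h compound exposure at 37 °C gave viability of IDH1-knockdown HT-1080 cells. Activity was normalised to DMSO and cell-free wells, then fitted as concentration-response curves.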
# * = called active by the depositor; ? = inconclusive; nt = not tested or not shown; [ ] = another dose, or the depositor's remark. Unless noted, calls come from the whole dose curve; as a rule, active = well fitted curve in the direction sought with a large enough effect; inconclusive = small, poorly fitted or top-dose-only effect, or another doubt; inactive = no such curve, though single readings can be large; an effect the other way counts as inactive or inconclusive. Unless noted, % is set by controls: 0 for no effect and ±100 for the full control effect.
SMILES,uPA generation,HT1080-NT tox,TDP1 cell CPT,IL1B secr inh,DT40 TDP1 no CPT,HT1080 IDH1KD tx
CCCC(=O)N1CCCC(c2cc(C(=O)Nc3ccc4c(c3)OCO4)no2)C1 (stereo not drawn),nt,15%,-29%,4,5%,-9%
O=C(O)C1CCCN1c1ncccc1[N+](=O)[O-] (stereo not drawn),5%,?,22%,-5,1%,17%
COCC(=O)Nc1cccc(C(F)(F)F)c1,0%,-1%,0%,28,-17%,-3%
CC1CCc2c(sc(NC(=O)C3c4ccccc4Oc4ccccc43)c2C(=O)OC(C)C)C1 (stereo not drawn),nt,nt,-2%,nt,0%,nt
COC(=O)[C@]12CCCCC=C1N(CCc1ccc(OC)c(OC)c1)C(=O)[C@H](CC(=O)NCc1ccc(OC)c(OC)c1)C2,nt,1%,29µM*,-18,16µM*,-11%
O=Cc1ccc(OCC(=O)NC(=O)NC2CCCCC2)cc1,3%,4%,?,6,?,-1%
CCc1ccc(Nc2nc3ccccc3nc2NS(=O)(=O)c2ccccc2)cc1,nt,nt,16µM*,nt,21µM*,nt
CCOc1ccc(S(=O)(=O)N(CC(=O)NCc2cccnc2)c2ccc(F)cc2)cc1,0%,-11%,?,6,18µM*,2%
Cc1ccc(S(=O)(=O)N2CCC(=O)N(C(COCc3cccc(C(F)(F)F)c3)Cc3ccccc3)CC2)cc1 (stereo not drawn),-8%,-1%,?,33,21µM*,-10%
COc1ccc(NC(=O)c2sc3nc4c(c(-c5ccc(OC)cc5)c3c2N)C(=O)CC(C)(C)C4)cc1,nt,nt,23µM*,nt,13µM*,nt
CC(=O)N1CCc2cc(Br)cc(S(=O)(=O)N3CCN(c4cc(C)ccc4C)CC3)c21,nt,nt,7%,nt,4%,nt
Cc1ccc(NC(=O)C2CCN(S(=O)(=O)c3ccc4c(c3)OCCO4)CC2)nc1,16%,0%,-1%,-4,-3%,-9%
CCOC(=O)C1CCCN(S(=O)(=O)c2cc3c4c(c2)CCC(=O)N4CCC3)C1 (stereo not drawn),-5%,-28%,23µM*,30,21µM*,-24%
COc1ccc(NCC(=O)Nc2ccc(Cl)cc2C)c(OC)c1,-13%,?,?,?,29µM*,16µM*
Cc1ccc(-c2nnc3n2N=C(c2ccccc2Br)CS3)cc1,-10%,?,12µM*,-7,8.2µM*,?
COc1cc(N/C(N)=N/c2nc(C)cc(C)n2)c(OC)cc1Cl,-26%,-18%,15µM*,?,18µM*,-12%
CS(=O)(=O)c1ccc(Cl)c(NC(=O)CCl)c1,nt,?,5.8µM*,-100*,10µM*,?
Cc1cccc(Cn2nnc3c2C(=O)c2ccccc2C3=O)c1,0%,?,9.2µM*,11,4.6µM*,?
Cc1ccc(CCC(=O)Nc2ncc(Cc3cccc(Cl)c3Cl)s2)o1,-11%,0.73µM*,0.023µM*,14,0.016µM*,?
O=C(CN(Cc1ccco1)C(=O)c1ccc(Cl)cc1)Nc1c(Cl)cc(Cl)cc1Cl,9%,0%,5%,4,-29%,2%
Cc1nc2cccnc2n1-c1cccc(C(=O)N2CCN(c3cccc(Cl)c3)CC2)c1,nt,nt,4.1µM*,nt,4.6µM*,nt
COc1ccc(C2CC(=O)c3cnc(N4CCN(Cc5ccccc5)CC4)nc3C2)cc1 (stereo not drawn),-1%,-11%,?,-10,23µM*,-10%
CC(=O)c1ccc(NC(=S)N2CC(C)CC(C)C2)cc1 (stereo not drawn),6%,9%,-27%,3,-26%,7%
CCCn1ccc2c(OCC(=O)Nc3ccc(OC)c(OC)c3)cccc2c1=O,nt,nt,13µM*,nt,7.3µM*,nt
COc1ccccc1CNCCS(=O)(=O)NCc1ccccc1,-1%,3%,-22%,-1,?,4%
SMILES,uPA generation,HT1080-NT tox,TDP1 cell CPT,IL1B secr inh,DT40 TDP1 no CPT,HT1080 IDH1KD tx
O=C(NCc1ccccc1C(F)(F)F)C1CCC(=O)N(CCCc2ccccc2)C1 (stereo not drawn),-4%,-14%,?,5,29µM*,-21%
COc1ccc(C(C)=O)cc1CSc1ccc2c(c1)OCCO2,-1%,-10%,-20%,-3,-28%,-2%
Oc1cc(O)c2c(c1)O[C@H](c1ccc(O)c(O)c1)[C@@H](O)C2,5%,19%,-13%,19,-8%,-2%
CN(C(=S)Nc1ccc(F)cc1)C1(c2ccccc2Cl)CCCCC1=O (stereo not drawn),nt,-11%,?,6,?,-19%
CCCN(C(=O)C(=O)Nc1ccc2nc3n(c(=O)c2c1)CCCCC3)c1ccc(OCC)cc1,-4%,16%,13µM*,0,13µM*,4%
O=S1(=O)CC(N2CCCC2)CN1Cc1ccccc1 (stereo not drawn),nt,6%,-19%,-11,0%,5%
CCOC(=O)C1=C(C)c2ccccc2OC1(C(=O)OCC)C(C)C (stereo not drawn),12%,-2%,-25%,10,?,-3%
CC1CC(C)CN(C(=O)COC(=O)c2ccc3c(c2)OCCO3)C1 (stereo not drawn),3%,0%,-3%,-4,?,0%
COc1ccc(-n2c(SCC(=O)C(C)(C)C)nc3c(sc(=S)n3-c3ccccc3)c2=O)c(OC)c1,10%,4%,13µM*,22,12µM*,10%
CCCN(CC(=O)Nc1ccccc1OC)C(=O)c1cc2ccccc2o1,0%,0%,2%,24,-4%,-20%
Cc1cc(C)n(-c2nc3c(c(=O)[nH]c(=O)n3C)n2CC(O)COc2ccc(Cl)cc2Cl)n1 (stereo not drawn),-11%,?,6.5µM*,116,5.8µM*,?
COc1ccc(C(=O)N(Cc2ccccc2)Cc2ccc(OC)c(COc3ccc(NC(C)=O)cc3)c2)cc1,nt,0%,?,nt,22µM*,-3%
O=[N+]([O-])c1ccc(-[n+]2ccc3ccccc3c2)c([N+](=O)[O-])c1,?,?,1µM*,-105*,1.3µM*,?
CCOC(=O)COc1cccc2c(=O)n(CC(=O)NCc3ccc4c(c3)OCO4)ccc12,1µM*,4.6µM*,1.8µM*,-5,1.8µM*,?
CCOc1ccc(C(=O)Nc2ccccc2C#N)cc1[N+](=O)[O-],-2%,0%,16µM*,-12,?,-6%
Cc1cc2cc(CCNC(=O)c3cccc([N+](=O)[O-])c3)c(=O)[nH]c2cc1C,1%,5%,?,?,16µM*,0%
COc1ccc(CCn2c(=N)c(C(=O)NCCN3CCOCC3)cc3c(=O)n4cccc(C)c4nc32)cc1OC,?,-21%,?,?,?,-19%
Cc1sc2ncn(CC(=O)Nc3cccc(C(F)(F)F)c3)c(=O)c2c1S(=O)(=O)N1CCN(C)CC1,nt,nt,?,nt,-87%,nt
